From PubChem BioAssay (Tox21)
Several values for one entry are separate records, joined by “and”; a condition that tells them apart may be missing. Equal values may be shown once. Records with an inconclusive call do not appear. Activity calls are given as the source filed them. Unless noted, the call rests on the fitted dose curve; in most records, active means well fitted curve in the direction sought with a large enough effect in the repeat runs; inconclusive means weak or mixed curves; inactive means no such curve, though single readings can be large; an effect the other way counts as inactive or inconclusive.

Legend:
[1] = qHTS assay to identify small molecule antagonists of the progesterone receptor (PR) signaling pathway - cell viability counter screen (AID 1346798); further: nearly all actives have a fitted effect of over 50% in size; further: potency means the concentration at half of the fitted maximal effect;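 on activity change, negative = cytotoxicity: HEK293T PR-UAS-bla cells stimulated with the agonist R5020; series mostly up to about 92 µM; on the % scale 0 is the no-effect control and ±100 the full control effect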
How it was run: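 HEK293T PR-UAS-bla, 2% charcoal-stripped FBS; 4 hr pre-plate; cpd + R5020, 16 h 37C; LiveBLAzer read first; then CellTiter-Glo 30 min RT, luminescence.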

[2] = qHTS assay to identify small molecule antagonists of the TGF-beta/Smad signaling pathway - cell viability counter screen (AID 1346824); further: on the % scale 0 is the no-effect control and ±100 the full control effect; nearly all actives have a fitted effect of over 50% in size
How it was run: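 Cytotoxicity counter-screen run in the same wells as the beta-lactamase Smad reporter read: CellTiter-Glo luminescence after 30 min at room temperature. HEK 293T SBE-bla cells had 5 hr compound exposure at 37 C with TGF-beta1 (0.25 ng/mL stock).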

[3] = qHTS assay to identify small molecule agonists of the TGF-beta/Smad signaling pathway - cell viability counter screen (AID 1346829); further: top concentration of the series differs between compounds; on the % scale 0 is the no-effect control and ±100 the full control effect; nearly all actives have a fitted effect of over 45% in size
How it was run: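 In parallel with the Smad reporter read, viability of HEK 293T cells stably carrying SBE-bla is quantified by ATP luminescence following 5 hr compound treatment.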

[4] = qHTS assay to identify small molecule agonists of the TGF-beta/Smad signaling pathway (AID 1346859; active means well fitted activation curve with a large enough effect in the signal ratio in the repeat runs, not every such curve was filed as active; the % refers to the signal ratio; further: series mostly up to about 77 µM; on the % scale 0 is the no-effect control and ±100 the full control effect)
How it was run: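 SBE-bla HEK 293T, 4,000 cells/well, plated o/n; cpd in DMSO, 5 hr, 37 C/5% CO2; B/G FRET substrate 2 hr RT; ex 405, em 460/530 nm.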

[5] = target: Thyrotropin-releasing hormone receptor (Homo sapiens) (UniProt P34981); assay: qHTS assay to identify small molecule antagonists of the thyrotropin-releasing hormone receptor (TRHR) signaling pathway (AID 1346877; active means well fitted inhibition curve with a large enough effect in the repeat runs, not every such curve was filed as active; further: series mostly up to about 51 µM; on the % scale 0 is the no-effect control and ±100 the full control effect)
How it was run: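 In this cell-based calcium flux format, HEK293 cells expressing TRHR received test compound for 5 min before the agonist TRH (1 nM final). Dye loading lasted 2 h at 37 °C.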

[6] = Human pregnane X receptor (PXR) small molecule agonists, qHTS cell viability counter screen (AID 1346977); further: nearly all actives have a fitted effect of over 50% in size; further: potency means the concentration at half of the fitted maximal effect
How it was run: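 PXR-Luc HepG2, 2,000 cells/well, 5% charcoal-stripped FBS; 5hr settle; cpd 24hr, 37C/5% CO2; CellTiter-Fluor at 23hr, read 1hr later (fluorescence).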

[7] = Caspase-3/7 induction in HepG2 cells by small molecules, qHTS assay (AID 1346978); further: nearly all actives have a fitted effect of over 15% in size; further: potency means the concentration at half of the fitted maximal effect
How it was run: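 Caspase-3/7 induction was measured by Caspase-Glo 3/7 luminescence (30 min, room temperature) after a 17 hr compound exposure of wild-type HepG2 cells seeded at 2,000 per well and pre-incubated 5 hr.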

[8] = Caspase-3/7 induction in CHO-K1 cells by small molecules, qHTS cell viability counter screen (AID 1346979); further: nearly all actives have a fitted effect of over 35% in size; further: potency means the concentration at half of the fitted maximal effect
How it was run: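 Cells (CHO-K1, wild type) are plated at 1,500 per well and incubated 5hr. Test compounds in DMSO are then pinned in, followed by 16hr at 37C and 5% CO2. Viability is read by CellTiter-Fluor fluorescence after 1hr.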

[9] = Caspase-3/7 induction in CHO-K1 cells by small molecules, qHTS assay (AID 1346980); further: on the % scale 0 is the no-effect control and ±100 the full control effect; nearly all actives have a fitted effect of over 15% in size
How it was run: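 Luminescent Caspase-Glo 3/7 read (30min, room temperature) quantified apoptosis induction. Cells were wild-type CHO-K1, treated with compound for 17hr at 37 C and 5% CO2.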

[10] = Caspase-3/7 induction in HepG2 cells by small molecules, qHTS cell viability counter screen (AID 1346981); further: nearly all actives have a fitted effect of over 30% in size; further: potency means the concentration at half of the fitted maximal effect
How it was run: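 Counter screen for cytotoxicity: HepG2 exposed 16 hr to compounds, then CellTiter-Fluor viability signal (fluorescence, 1 hr reagent incubation).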

[11] = target: Nuclear receptor subfamily 1 group I member 2 (Homo sapiens) (UniProt O75469); assay: Human pregnane X receptor (PXR) small molecule agonists, qHTS assay (AID 1346982); further: nearly all actives have a fitted effect of over 35% in size; further: potency means the concentration at half of the fitted maximal effect
How it was run: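 Luminescence (ONE-Glo, 30 min RT) after 24 hr compound exposure of PXR-Luc HepG2 cells; cells rested 5 hr post-plating in 5% charcoal-stripped FBS medium.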

[12] = target: Cytochrome P450 2D6 (Homo sapiens) (UniProt P10635); assay: Cytochrome P450 Family 2 Subfamily D Member 6 (CYP2D6) small molecule antagonists: luciferase reporter qHTS assay (AID 1671196); further: nearly all actives have a fitted effect of over 50% in size; further: potency means the concentration at half of the fitted maximal effect
How it was run: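 Inhibition of CYP2D6 was gauged by loss of luminescence, since light produced tracks the luciferin generated from a proluciferin substrate. A 10 min room-temperature preincubation preceded 1 h NADPH-supported turnover.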

[13] = target: Cytochrome P450 2C9 (Homo sapiens) (UniProt P11712); assay: Cytochrome P450 Family 2 Subfamily C Member 9 (CYP2C9) small molecule antagonists: luciferase reporter qHTS assay (AID 1671198); further: nearly all actives have a fitted effect of over 50% in size; further: potency means the concentration at half of the fitted maximal effect
How it was run: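 Enzyme-substrate mix preincubated with compound 10 min at room temperature; reaction started with NADPH regeneration solution, 1 h 37C. Luminescent luciferin product read after 20 min detection reagent.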

[14] = target: Cytochrome P450 1A2 (Homo sapiens) (UniProt P05177); assay: Cytochrome P450 Family 1 Subfamily A Member 2 (CYP1A2) small molecule antagonists: luciferase reporter qHTS assay (AID 1671199); further: nearly all actives have a fitted effect of over 50% in size; further: potency means the concentration at half of the fitted maximal effect
How it was run: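 Signal from luciferin formed by CYP1A2 from a proluciferin substrate is read as luminescence, expressed in relative luminescence units. Compounds sit with enzyme 10 min, NADPH-driven reaction runs 1 h, all at room temperature.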

[15] = qHTS assay to identify small molecule agonists of the progesterone receptor (PR) signaling pathway - cell viability counter screen (AID 1346799; calls by dose curve; further: potency means the concentration at half of the fitted maximal effect; nearly all actives have a fitted effect of over 45% in size)
How it was run: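 Luminescence from CellTiter-Glo, added after the beta-lactamase FRET read in the same wells, gave cytotoxicity in PR-UAS-bla HEK293T cells treated with compounds for 16 hr at 37C.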

[16] = target: Nuclear receptor subfamily 1 group I member 2 (Homo sapiens) (UniProt O75469); assay: Human pregnane X receptor (PXR) activation by small molecules, qHTS assay (AID 1346985); further: on the % scale 0 is the no-effect control and ±100 the full control effect; nearly all actives have a fitted effect of over 40% in size
How it was run: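 DPX-2 cells (HepG2 co-transfected with a PXR response element and a CYP3A4-promoter luciferase construct) were seeded at 2,000 per well, rested 5 hr at 37C, then exposed to DMSO-dissolved compounds for 24 hr. Activation was read as luciferase luminescence.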

[17] = target: Thyrotropin-releasing hormone receptor (Homo sapiens) (UniProt P34981); assay: qHTS assay to identify small molecule agonists of the thyrotropin-releasing hormone receptor (TRHR) signaling pathway (AID 1346891; calls by dose curve; further: series mostly up to about 58 µM; on the % scale 0 is the no-effect control and ±100 the full control effect)
How it was run: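 Intracellular calcium rise, read as fluorescence every second for 3 min, served as the agonist signal in dye-loaded HEK293 cells expressing TRHR; each compound ran at 15 concentrations in triplicate.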

[18] = target: Nuclear receptor subfamily 1 group I member 2 (Homo sapiens) (UniProt O75469); assay: CYP3A4 induction through human pregnane X receptor (PXR) by small molecules, qHTS assay (AID 1346984); further: on the % scale 0 is the no-effect control and ±100 the full control effect; nearly all actives have a fitted effect of over 40% in size
How it was run: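 DPX-2 reporter cells; 24h cpd, 37C; Luciferin-IPA 3uM final x3h; One-Glo 30 min RT; lumi read.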

[19] = target: Cytochrome P450 2C19 (Homo sapiens) (UniProt P33261); assay: Cytochrome P450 Family 2 Subfamily C Member 19 (CYP2C19) small molecule antagonists: luciferase reporter qHTS assay (AID 1671197); further: nearly all actives have a fitted effect of over 65% in size; further: potency means the concentration at half of the fitted maximal effect
How it was run: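 Compounds were tested on CYP2C19 activity via proluciferin conversion to luciferin. The 37C, 1 h reaction followed NADPH addition; detection reagent stopped it.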

Chain of Cytochrome P450 2C19 (Homo sapiens) (P33261 whole entry, looked up): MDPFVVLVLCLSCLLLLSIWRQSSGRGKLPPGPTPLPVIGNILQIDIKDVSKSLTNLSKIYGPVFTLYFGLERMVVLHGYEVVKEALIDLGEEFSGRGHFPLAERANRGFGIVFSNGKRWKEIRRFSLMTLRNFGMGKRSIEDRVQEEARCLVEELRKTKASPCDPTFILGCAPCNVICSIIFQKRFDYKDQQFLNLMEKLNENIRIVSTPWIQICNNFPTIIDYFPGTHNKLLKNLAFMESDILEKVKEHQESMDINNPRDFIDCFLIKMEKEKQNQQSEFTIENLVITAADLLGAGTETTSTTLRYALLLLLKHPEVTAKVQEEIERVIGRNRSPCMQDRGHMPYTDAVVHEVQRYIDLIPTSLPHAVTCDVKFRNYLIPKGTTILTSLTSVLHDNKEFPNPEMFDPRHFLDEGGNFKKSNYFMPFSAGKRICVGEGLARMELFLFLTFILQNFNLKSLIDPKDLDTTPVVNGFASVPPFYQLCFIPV
Chain of Thyrotropin-releasing hormone receptor (Homo sapiens) (P34981 whole entry, looked up): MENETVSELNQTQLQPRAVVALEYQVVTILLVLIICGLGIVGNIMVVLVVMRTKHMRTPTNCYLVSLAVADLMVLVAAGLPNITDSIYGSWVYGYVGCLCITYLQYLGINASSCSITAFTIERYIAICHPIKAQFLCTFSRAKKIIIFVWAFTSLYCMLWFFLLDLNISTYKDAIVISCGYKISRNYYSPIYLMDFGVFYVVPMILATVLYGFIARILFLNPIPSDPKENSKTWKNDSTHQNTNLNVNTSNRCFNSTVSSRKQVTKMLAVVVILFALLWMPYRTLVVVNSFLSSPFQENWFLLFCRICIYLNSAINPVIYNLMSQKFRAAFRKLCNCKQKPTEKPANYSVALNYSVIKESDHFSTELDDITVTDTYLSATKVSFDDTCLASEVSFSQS
Chain of Cytochrome P450 1A2 (Homo sapiens) (P05177 whole entry, looked up): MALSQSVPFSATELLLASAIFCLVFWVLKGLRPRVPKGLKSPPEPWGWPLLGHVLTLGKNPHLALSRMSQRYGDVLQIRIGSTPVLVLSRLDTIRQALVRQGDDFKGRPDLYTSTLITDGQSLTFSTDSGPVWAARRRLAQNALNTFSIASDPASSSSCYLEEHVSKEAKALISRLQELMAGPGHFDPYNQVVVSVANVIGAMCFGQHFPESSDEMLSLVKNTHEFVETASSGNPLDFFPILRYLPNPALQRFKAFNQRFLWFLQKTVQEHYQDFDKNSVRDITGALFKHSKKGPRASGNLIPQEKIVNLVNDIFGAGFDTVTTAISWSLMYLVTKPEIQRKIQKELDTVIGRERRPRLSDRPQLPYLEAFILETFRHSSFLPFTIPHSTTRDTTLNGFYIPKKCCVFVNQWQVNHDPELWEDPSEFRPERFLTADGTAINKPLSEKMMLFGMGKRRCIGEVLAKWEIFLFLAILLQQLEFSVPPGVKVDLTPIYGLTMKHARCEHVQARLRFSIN
Chain of Nuclear receptor subfamily 1 group I member 2 (Homo sapiens) (O75469 whole entry, looked up): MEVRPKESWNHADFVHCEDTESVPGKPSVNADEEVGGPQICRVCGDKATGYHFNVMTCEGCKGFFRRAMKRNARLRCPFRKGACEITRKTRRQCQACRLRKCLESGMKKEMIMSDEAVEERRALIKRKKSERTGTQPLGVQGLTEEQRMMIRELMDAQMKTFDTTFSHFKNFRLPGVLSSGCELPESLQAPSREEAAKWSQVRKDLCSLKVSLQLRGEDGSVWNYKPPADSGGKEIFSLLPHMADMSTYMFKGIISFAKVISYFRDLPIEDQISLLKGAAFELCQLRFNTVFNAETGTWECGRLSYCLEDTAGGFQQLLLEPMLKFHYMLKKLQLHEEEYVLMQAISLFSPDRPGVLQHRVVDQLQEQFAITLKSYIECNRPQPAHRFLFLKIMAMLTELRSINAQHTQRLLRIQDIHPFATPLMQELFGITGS
Chain of Cytochrome P450 2D6 (Homo sapiens) (P10635 whole entry, looked up): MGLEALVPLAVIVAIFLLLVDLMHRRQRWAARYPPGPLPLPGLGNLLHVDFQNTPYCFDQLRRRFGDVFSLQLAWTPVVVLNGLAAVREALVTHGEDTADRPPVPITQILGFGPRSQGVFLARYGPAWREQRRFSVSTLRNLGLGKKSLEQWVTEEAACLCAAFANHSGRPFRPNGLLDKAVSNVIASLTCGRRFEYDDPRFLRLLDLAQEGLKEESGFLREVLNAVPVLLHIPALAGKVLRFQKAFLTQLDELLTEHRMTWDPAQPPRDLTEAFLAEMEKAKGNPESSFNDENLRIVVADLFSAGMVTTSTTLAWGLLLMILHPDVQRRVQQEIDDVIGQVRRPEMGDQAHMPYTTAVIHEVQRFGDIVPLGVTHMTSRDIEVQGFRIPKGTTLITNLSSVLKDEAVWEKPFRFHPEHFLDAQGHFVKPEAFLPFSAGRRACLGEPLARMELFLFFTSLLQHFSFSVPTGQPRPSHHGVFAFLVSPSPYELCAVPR
Chain of Cytochrome P450 2C9 (Homo sapiens) (P11712 whole entry, looked up): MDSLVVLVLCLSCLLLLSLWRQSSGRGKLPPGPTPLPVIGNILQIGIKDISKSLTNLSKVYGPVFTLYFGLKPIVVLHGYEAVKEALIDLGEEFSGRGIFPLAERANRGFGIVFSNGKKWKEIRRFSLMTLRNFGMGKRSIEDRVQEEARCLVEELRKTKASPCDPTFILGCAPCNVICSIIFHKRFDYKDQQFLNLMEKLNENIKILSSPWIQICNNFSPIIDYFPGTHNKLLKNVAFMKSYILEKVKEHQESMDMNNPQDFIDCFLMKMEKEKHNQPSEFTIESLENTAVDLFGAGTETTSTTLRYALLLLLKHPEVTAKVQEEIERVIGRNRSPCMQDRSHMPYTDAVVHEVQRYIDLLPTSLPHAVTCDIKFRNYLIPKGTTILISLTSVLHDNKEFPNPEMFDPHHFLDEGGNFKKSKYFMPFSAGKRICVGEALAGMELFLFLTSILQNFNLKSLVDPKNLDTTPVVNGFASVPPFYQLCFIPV

O=C=NCc1cccc(CN=C=O)c1
active: Potency [13] 6.74 µM
inactive: activity change, negative = cytotoxicity [1] -11.8% [at 18.9 µM] | viability change, negative = cytotoxic [2] -4.21% [at 15.8 µM] | activity change, negative = cytotoxicity [3] -12.3% [at 15.8 µM] | activation [4] 3.26% [at 15.8 µM] | activity, negative = inhibition [5] 1.76% [at 10.5 µM] | activity change, negative = cytotoxicity [6] 4.21% [at 19 µM] | caspase activation [7] -0.106% [at 19 µM] | activity change, negative = cytotoxicity [8] 0.691% [at 19 µM] | caspase-3/7 activation [9] -0.138% [at 19 µM] | activity change, negative = cytotoxicity [10] 9.74% [at 19 µM] | activation [11] 2.53% [at 19 µM] | activity change, negative = inhibition [12] -24.5% [at 23.6 µM] | activity change, negative = inhibition [14] -18.9% [at 23.6 µM]

O[C@@H](c1cc(C(F)(F)F)nc2c(C(F)(F)F)cccc12)[C@H]1CCCCN1
inactive: Potency [4] | Potency [5] | Potency [11] | Potency [16]
active: Potency [1] 26.6 µM | Potency [15] 26.6 µM | Potency [6] 26.6 µM | Potency [7] 26.6 µM | Potency [8] 26.6 µM

CCCSS/C(CCO)=C(\C)N(C=O)Cc1cnc(C)nc1N
active: Potency [12] 34.7 µM
inactive: Potency [1] | Potency [2] | Potency [3] | Potency [4] | Potency [5] | Potency [17] | Potency [10] | Potency [18] | Potency [16] | Potency [19] | Potency [14]

CCCC(O)C(O)CO (centres undefined)
inactive: Potency [1] | Potency [2] | Potency [3] | Potency [4] | Potency [5] | Potency [17] | Potency [7] | Potency [8] | Potency [9] | Potency [10] | Potency [11] | Potency [12] | Potency [19] | Potency [13] | Potency [14]

CCOC(/C=C(\C)CCC=C(C)C)OCC
inactive: Potency [1] | Potency [2] | Potency [3] | Potency [4] | Potency [5] | Potency [17] | Potency [8] | Potency [9] | Potency [10] | Potency [11] | Potency [12] | Potency [13] | Potency [14]

ClC/C=C\CCl
active: Potency [19] 33.1 µM | Potency [14] 11.7 µM
inactive: Potency [1] | Potency [2] | Potency [3] | Potency [4] | Potency [5] | Potency [17] | Potency [6] | Potency [8] | Potency [9] | Potency [13]

Cc1c(-c2ccc(O)cc2)n(Cc2ccc(OCCN3CCCCCC3)cc2)c2ccc(O)cc12
inactive: Potency [14]
active: Potency [1] 33.5 µM | Potency [15] 29.8 µM | Potency [6] 23.7 µM | Potency [8] 29.8 µM | Potency [10] 29.8 µM | Potency [11] 9.44 µM

OCCC(O)CO (centres undefined)
inactive: Potency [1] | Potency [2] | Potency [3] | Potency [4] | Potency [5] | Potency [17] | Potency [6] | Potency [7] | Potency [8] | Potency [9] | Potency [10] | Potency [11] | Potency [12] | Potency [19] | Potency [13] | Potency [14]

Clc1ccc(C(c2ccccc2Cl)C(Cl)Cl)cc1 (centres undefined)
active: Potency [11] 10.9 µM | Potency [19] 1.59 µM and 776 nM | Potency [13] 20 µM and 9.77 µM
inactive: Potency [1] | Potency [2] | Potency [3] | Potency [4] | Potency [5] | Potency [17] | Potency [6] | Potency [9] | Potency [10] | Potency [14]

CCN(CC)c1ccc(N)cc1
active: Potency [1] 44.5 µM | Potency [15] 44.5 µM | Potency [6] 15.8 µM | Potency [8] 22.3 µM | Potency [10] 25 µM | Potency [12] 13 µM | Potency [19] 9.18 µM | Potency [13] 23.1 µM | Potency [14] 41 µM
inactive: Potency [5] | Potency [17] | Potency [9] | Potency [11]

CCCCCCC(C)OC(=O)COc1nc(F)c(Cl)c(N)c1Cl (centres undefined)
inactive: Potency [1] | Potency [2] | Potency [3] | Potency [4] | Potency [5] | Potency [17] | Potency [6] | Potency [8] | Potency [9] | Potency [10] | Potency [11]
active: Potency [19] 4.48 µM | Potency [13] 17.8 µM | Potency [14] 5.64 µM

Cc1cc(=O)[nH]c(=O)[nH]1
inactive: Potency [1] | Potency [2] | Potency [3] | Potency [4] | Potency [5] | Potency [17] | Potency [6] | Potency [7] | Potency [8] | Potency [9] | Potency [10] | Potency [11] | Potency [12] | Potency [19] | Potency [13] | Potency [14]
